{
  "source": "paper PMC4336329",
  "about": "(PLoS ONE, 2015)",
  "note": "The campaign covered roughly 310,000 compounds. About 14,000 (4.5%) showed an effect of 50% or more. The effect is printed as a negative number. Many of the other results were omitted from the sample, so strong results are more common in it than they were.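 Note: peak tail current of the secondary pulse compared with the same well before compound.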",
  "data": [
    {"molecular_target": "human ether-à-go-go-related gene (hERG) potassium channel (human, UniProt Q12809)", "sequence (Q12809 whole entry, looked up)": "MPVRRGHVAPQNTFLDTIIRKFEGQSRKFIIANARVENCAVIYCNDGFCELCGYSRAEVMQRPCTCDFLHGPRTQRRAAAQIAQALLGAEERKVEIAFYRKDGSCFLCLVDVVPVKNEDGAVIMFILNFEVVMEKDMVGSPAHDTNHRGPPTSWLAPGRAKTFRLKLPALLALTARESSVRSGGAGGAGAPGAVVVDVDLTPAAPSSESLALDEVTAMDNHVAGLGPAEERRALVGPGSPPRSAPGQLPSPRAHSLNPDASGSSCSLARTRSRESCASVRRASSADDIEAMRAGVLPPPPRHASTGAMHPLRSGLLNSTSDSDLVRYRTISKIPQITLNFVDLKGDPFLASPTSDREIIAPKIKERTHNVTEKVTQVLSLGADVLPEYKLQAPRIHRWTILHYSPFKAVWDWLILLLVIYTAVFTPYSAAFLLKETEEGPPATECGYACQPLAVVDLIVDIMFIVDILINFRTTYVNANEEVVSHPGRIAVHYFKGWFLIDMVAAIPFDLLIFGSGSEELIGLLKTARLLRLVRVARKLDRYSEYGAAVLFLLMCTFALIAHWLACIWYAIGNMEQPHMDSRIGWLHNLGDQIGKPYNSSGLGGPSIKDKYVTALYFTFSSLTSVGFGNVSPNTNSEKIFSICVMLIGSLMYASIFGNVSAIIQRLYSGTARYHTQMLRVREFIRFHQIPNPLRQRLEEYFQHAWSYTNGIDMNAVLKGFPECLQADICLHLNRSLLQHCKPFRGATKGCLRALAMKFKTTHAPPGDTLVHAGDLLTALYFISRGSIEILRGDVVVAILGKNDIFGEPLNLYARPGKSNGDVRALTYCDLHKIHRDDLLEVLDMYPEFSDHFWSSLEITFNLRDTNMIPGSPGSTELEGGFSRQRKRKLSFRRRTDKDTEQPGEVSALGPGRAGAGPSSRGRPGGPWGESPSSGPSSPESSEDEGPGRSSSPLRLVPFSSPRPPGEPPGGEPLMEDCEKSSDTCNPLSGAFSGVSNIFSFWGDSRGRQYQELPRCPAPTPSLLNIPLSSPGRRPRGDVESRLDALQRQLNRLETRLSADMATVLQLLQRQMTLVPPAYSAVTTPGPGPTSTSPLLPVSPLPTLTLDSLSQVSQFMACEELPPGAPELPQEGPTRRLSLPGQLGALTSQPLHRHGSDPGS", "test": "primary screen, population patch clamp on CHO cells stably expressing hERG; higher = less effect of the substance", "units": {"hERG current change (%, negative = inhibition) at 10uM": "%"}, "values": [
      {"smiles": "COc1ccc2oc(=O)c(C(=O)N3CCc4ccccc43)cc2c1", "hERG current change (%, negative = inhibition) at 10uM": 15.8},
      {"smiles": "CC1(C)CC(=O)c2ccc(OCc3ccc([N+](=O)[O-])cc3)cc2O1", "hERG current change (%, negative = inhibition) at 10uM": -57.7},
      {"smiles": "COc1ccc(C(=O)Nc2ccc(C(=O)N3CCCC3)cc2)cc1[N+](=O)[O-]", "hERG current change (%, negative = inhibition) at 10uM": -33.2},
      {"smiles": "CCOc1cc(CN2CCCCC2)ccc1OC", "hERG current change (%, negative = inhibition) at 10uM": -8.28},
      {"smiles": "CC1CC(C)CN(CC(=O)Nc2ccc(S(N)(=O)=O)cc2)C1", "note": "(centres unmarked)", "hERG current change (%, negative = inhibition) at 10uM": 13.7},
      {"smiles": "COc1ccccc1C(=O)N/C(N)=N/c1nc2ccccc2o1", "hERG current change (%, negative = inhibition) at 10uM": 1.36},
      {"smiles": "COc1cc2c(cc1OC)C(=S)NC1(CCCC1)C2", "hERG current change (%, negative = inhibition) at 10uM": 9.36},
      {"smiles": "Cc1cc2cc3c(cc2nc1SCC(=O)N1CCN(C(=O)c2ccco2)CC1)OCO3", "hERG current change (%, negative = inhibition) at 10uM": -35.3},
      {"smiles": "COc1ccc(N(CC(=O)Nc2cccc([N+](=O)[O-])c2C)S(C)(=O)=O)cc1OC", "hERG current change (%, negative = inhibition) at 10uM": -7.79},
      {"smiles": "CCOc1ccc(C(=O)OCC(=O)NCCCc2ccccc2)cc1", "hERG current change (%, negative = inhibition) at 10uM": 0.425},
      {"smiles": "CCC(=O)Nc1cccc(NC(=O)c2ccc(C)cc2Cl)c1", "hERG current change (%, negative = inhibition) at 10uM": 34.5},
      {"smiles": "CN1CCN(CCCCC(=O)c2ccccc2)CC1.Cl", "hERG current change (%, negative = inhibition) at 10uM": -0.477},
      {"smiles": "Cc1cc(Cl)ccc1OC(C)C(=O)OCC(=O)Nc1ccc2[nH]c(=O)[nH]c2c1", "note": "(centres unmarked)", "hERG current change (%, negative = inhibition) at 10uM": -3.04},
      {"smiles": "CCCCCCCC[n+]1cccc(C(=O)N(CC)CC)c1.[Br-]", "hERG current change (%, negative = inhibition) at 10uM": 13},
      {"smiles": "O=c1[nH]c(=O)n(C2CCCCCC2)c(O)c1C=NCc1cccnc1", "hERG current change (%, negative = inhibition) at 10uM": -9.79},
      {"smiles": "OC(CN1CCN(Cc2ccccc2)CC1)c1ccccc1", "note": "(centres unmarked)", "hERG current change (%, negative = inhibition) at 10uM": -30.3},
      {"smiles": "COc1ccc(-c2cc(-c3ccc(F)cc3)nc(N3CCN(C)CC3)n2)cc1", "hERG current change (%, negative = inhibition) at 10uM": -3.88},
      {"smiles": "Cc1cc(NCc2ccccc2)nc2ccccc12", "hERG current change (%, negative = inhibition) at 10uM": -50.9},
      {"smiles": "COCc1c(C(=O)NCc2ccccc2CN2CCCC2)oc2ccccc12", "hERG current change (%, negative = inhibition) at 10uM": -66.4},
      {"smiles": "COc1ccccc1NC(=O)c1ccc(-n2cccn2)nc1", "hERG current change (%, negative = inhibition) at 10uM": 3.91},
      {"smiles": "Cc1ccc2nc(SCC(=O)N3CCCC3)nc(=O)n2c1", "hERG current change (%, negative = inhibition) at 10uM": -0.651},
      {"smiles": "O=C(NCC1CCN(Cc2cccc(Cl)c2)CC1)C1CCCN(c2ncnc3c2nc2n3CCCCC2)C1", "note": "(centres unmarked)", "hERG current change (%, negative = inhibition) at 10uM": -44.5},
      {"smiles": "C/C=C/C(=O)N1c2ccccc2C(C)=CC1(C)C", "hERG current change (%, negative = inhibition) at 10uM": 3.41},
      {"smiles": "CCOC(=O)C1CCCN(CCC(=O)Nc2ccc(C)cc2)C1.Cl", "note": "(centres unmarked)", "hERG current change (%, negative = inhibition) at 10uM": -30.4},
      {"smiles": "Br.O=C(CN1C2=NCCCN2c2ccccc21)c1ccc([N+](=O)[O-])cc1", "hERG current change (%, negative = inhibition) at 10uM": -75.1},
      {"smiles": "COc1ccccc1N1CCN(c2ccc([N+](=O)[O-])cn2)CC1", "hERG current change (%, negative = inhibition) at 10uM": 0.823},
      {"smiles": "O=S(=O)(c1ccccc1)N1CCN(Cc2ccc(Cl)cc2)CC1", "hERG current change (%, negative = inhibition) at 10uM": -22.7},
      {"smiles": "O=C(O)c1cccc(N2C(=O)c3cc4cccc(Br)c4cc3C2=O)c1", "hERG current change (%, negative = inhibition) at 10uM": 18.4},
      {"smiles": "O=C(NCc1cccnc1)c1sc2ccccc2c1Cl", "hERG current change (%, negative = inhibition) at 10uM": -28.9},
      {"smiles": "CN1CCC(OC(=O)c2ccccc2Cl)CC1.Cl", "hERG current change (%, negative = inhibition) at 10uM": 0.522},
      {"smiles": "O=C(NC1CCCN(Cc2ccc(Cl)cc2)C1)c1ccnc(Cl)c1", "note": "(centres unmarked)", "hERG current change (%, negative = inhibition) at 10uM": -38.6},
      {"smiles": "CCOc1cc(C(=S)N2CCCCC2)ccc1OCC(=O)NCc1ccccc1", "hERG current change (%, negative = inhibition) at 10uM": -31.2},
      {"smiles": "COc1ccc(C[C@H]2CN3C(=NC[C@@H]3C)N2CCNC(=O)CCC2CCCCC2)cc1", "hERG current change (%, negative = inhibition) at 10uM": -69},
      {"smiles": "CCOc1ccc(C(=O)NCC(=O)Nc2ccncc2)cc1OCC", "hERG current change (%, negative = inhibition) at 10uM": 4.58},
      {"smiles": "Cc1cc(C)c(S(=O)(=O)Nc2ccc(OCC(=O)O)cc2)c(C)c1", "hERG current change (%, negative = inhibition) at 10uM": 6.93},
      {"smiles": "Cc1ccc(S(=O)(=O)N(C)C)cc1NC(=O)C(C)OC(=O)c1ccc2ccccc2n1", "note": "(centres unmarked)", "hERG current change (%, negative = inhibition) at 10uM": -26.8},
      {"smiles": "Cc1csc(NC(=O)c2ccc3c(c2)OCO3)n1", "hERG current change (%, negative = inhibition) at 10uM": -0.0676},
      {"smiles": "CC(=O)Nc1ccc(C(=O)OCCC(C)C)cc1", "hERG current change (%, negative = inhibition) at 10uM": -17.4},
      {"smiles": "CC1Cc2ccccc2N1C(=O)CSc1nnc(N)s1", "note": "(centres unmarked)", "hERG current change (%, negative = inhibition) at 10uM": 13},
      {"smiles": "Cl.O=c1cc(-c2ccccc2)[nH]n1-c1nc2ccccc2[nH]1", "hERG current change (%, negative = inhibition) at 10uM": 7.02},
      {"smiles": "CCN(CC)CCCNC(=O)CSc1c2c(nc3cc(Cl)ccc13)CCCC2", "hERG current change (%, negative = inhibition) at 10uM": -48.4},
      {"smiles": "CN1C(=O)N(C)C(=O)C(CCc2ccncc2)(CCc2ccncc2)C1=O", "hERG current change (%, negative = inhibition) at 10uM": -51.2},
      {"smiles": "Cc1cc2nnc(SC3CCCCN(C(=O)c4ccc(F)cc4)C3=O)n2c2ccccc12", "note": "(centres unmarked)", "hERG current change (%, negative = inhibition) at 10uM": -13.2},
      {"smiles": "Cc1cc(C)c2nc(N3CCC(C(=O)NCCCN4CC(C)CC(C)C4)CC3)sc2c1", "note": "(centres unmarked)", "hERG current change (%, negative = inhibition) at 10uM": -71.8}
    ]}
  ]
}
